Our source for the composite z-score and composite Z-score values is PubChem BioAssay.

In one experiment the target is Albumin (Bos taurus) (UniProt P02769). As to the kind of experiment: compounds binding labelled BSA control protein – biochemical, small-molecule microarray, Alexa647 label, 635/667 nm fluorescence, artefact control for SMM control protein annotation, profiling panel (AID 1118).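 Further: score merges 667 nm emission intensity and signal-to-noise per printed compound spot.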 The note with it: BSA-A647 binding, fluorescence 635 nm, higher = more signal.
Albumin (Bos taurus), sequence (P02769 whole entry, looked up): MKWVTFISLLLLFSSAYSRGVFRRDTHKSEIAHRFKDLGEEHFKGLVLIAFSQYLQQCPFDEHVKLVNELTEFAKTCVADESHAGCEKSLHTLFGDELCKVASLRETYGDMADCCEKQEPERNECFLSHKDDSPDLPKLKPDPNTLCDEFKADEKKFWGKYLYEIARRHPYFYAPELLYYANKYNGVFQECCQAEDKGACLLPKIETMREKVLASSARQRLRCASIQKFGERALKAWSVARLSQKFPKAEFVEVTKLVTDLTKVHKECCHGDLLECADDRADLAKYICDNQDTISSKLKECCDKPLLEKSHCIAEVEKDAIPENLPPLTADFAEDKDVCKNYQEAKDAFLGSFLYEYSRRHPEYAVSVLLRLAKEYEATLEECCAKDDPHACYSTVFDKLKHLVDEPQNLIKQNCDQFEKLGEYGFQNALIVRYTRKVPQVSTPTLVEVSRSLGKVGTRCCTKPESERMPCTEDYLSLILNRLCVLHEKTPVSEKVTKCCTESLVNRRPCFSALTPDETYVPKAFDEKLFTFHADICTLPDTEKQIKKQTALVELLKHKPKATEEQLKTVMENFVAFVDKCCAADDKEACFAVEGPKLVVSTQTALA
Experiment [1] in a line: probe aXIP binding to arrayed compounds – biochemical, NeuroSMM set, 635/667 nm fluorescence, primary screen (AID 1119).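 Further: probe is the protein aXip251-270 applied at 1 µg/mL to compound-printed slides; binding of probe to printed compounds measured as 667 nm fluorescence plus signal to noise.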 The note with it: small-molecule microarray, higher = more signal, called active from +8 up or from −8 down.
Experiment [2] can be described thus: probe aNOTCH3 binding on compound microarray – biochemical, small-molecule microarray, 635/667 nm fluorescence, primary screen (AID 1120).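 Further: probe is a biotin-tagged antibody raised against NOTCH3 rather than NOTCH3 protein; score merges spot fluorescence near 667 nm with spot signal to noise.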 The note with it: higher = more signal.
A short description of experiment [3]: probe aNOTCH2 binding on compound microarray – biochemical, small-molecule microarray, 635/667 nm fluorescence, primary screen (AID 1121).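 Further: score merges feature fluorescence read at 667 nm with its signal to noise.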 The note with it: higher = more signal.
Experiment [4] concerns the target Carbonic anhydrase 2 (Homo sapiens) (UniProt P00918). As to the kind of experiment: compounds binding carbonic anhydrase 2 – biochemical, small-molecule microarray, Alexa647-labelled CAII, profiling panel (AID 1122). The note with it: CAII-A647 binding fluorescence, higher = more signal.
Experiment [5] is described as follows: COS7 lysate on small-molecule microarray, probe aHis, 635 nm (AID 1123).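 Further: z-score combines 667nm fluorescence intensity with signal-to-noise per printed compound spot.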 The following applies: COS7 cell lysate, fluorescence, higher = more signal.
Experiment [6] can be described thus: probe aLAP1 signal on lysate-treated microarray – cell lysate, small-molecule microarray, COS7 lysate, primary screen (AID 1124).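 Further: lysate comes from COS7 cells expressing LAP1 and is applied at 0.3 µg/mL; score merges spot fluorescence near 667 nm with signal-to-noise over triplicate slides.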 The note with it: probe aLAP1, fluorescence, higher = more signal.
In another experiment the test system is Sam68 (KHDRBS1). As to the kind of experiment: compounds binding KHDRBS1 protein – biochemical, small-molecule microarray, 635 nm fluorescence, primary screen (AID 1125).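 Further: score merges 667 nm channel intensity with signal to noise over triplicate slides.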 The note with it: higher = more signal.
The subject of experiment [7] is Chordin-like protein 2 (CHRDL2). Nature of the experiment: compounds binding chordin-like 2 – biochemical, small-molecule microarray, 635 nm fluorescence, primary screen (AID 1126).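 Further: printed compound slides probed with Chrdl2 protein at 4 µg/mL for 1 h at 4 C; score merges 667 nm emission intensity with signal to noise over three replicate slides.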 The following applies: fluorescence 635 nm, higher = more signal.
For experiment [8], the target named is Concanavalin-A (Canavalia ensiformis) (UniProt P02866). As to the kind of experiment: compounds binding concanavalin A lectin – biochemical, small-molecule microarray, Alexa647 label, 635 nm, artefact control for SMM control protein annotation, primary screen (AID 1127).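 Further: z combines 667 nm emission intensity with signal-to-noise across three replicate slides.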 The following applies: ConA-A647 binding fluorescence, higher = more signal.
Concanavalin-A (Canavalia ensiformis), sequence (P02866 whole entry, looked up): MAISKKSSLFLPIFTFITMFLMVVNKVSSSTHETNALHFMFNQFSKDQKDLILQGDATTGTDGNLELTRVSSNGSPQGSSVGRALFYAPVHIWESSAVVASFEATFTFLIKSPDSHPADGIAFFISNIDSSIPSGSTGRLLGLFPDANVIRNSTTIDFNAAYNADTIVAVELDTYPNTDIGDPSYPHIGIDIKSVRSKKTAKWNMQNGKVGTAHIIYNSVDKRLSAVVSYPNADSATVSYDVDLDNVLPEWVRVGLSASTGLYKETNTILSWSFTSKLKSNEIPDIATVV

Each structure is given as a SMILES string. The source made the active and inactive calls.

Consider `O=C1[C@H]2[C@H]3[C@H](O)[C@H](O)CC(=NOC[C@@H](O)COCc4ccco4)[C@@H]3CC[C@H]2C(=O)N1C[C@@H]1CCCO1`, for which the composite z-score is 0.63 in the experiment with Albumin (Bos taurus); -0.0345 in experiment [2]; -0.0986 in experiment [3]; -0.267 in experiment [4]; 0.155 in [5]; 0.174 in experiment [6]. Further, the composite z-score in the experiment on Sam68 (KHDRBS1) is 0.902; in experiment [7] it was 1.53; in experiment [8], -0.281. In addition, the composite Z-score in [1] was 0.381 (inactive).
Consider `Cc1ccc(S(=O)(=O)OC[C@H]2CN3[C@H](c4ccc(Br)cc4)[C@@H](C)CC[C@H]3C(=O)O2)cc1`, for which the composite z-score in the experiment with Albumin (Bos taurus) is 0.122; in experiment [2] it was -0.0918; in [3] it was -0.147; in experiment [4] it was 0.366; in experiment [5] it was 0.393; in experiment [6] it was 0.0759. Further, the composite z-score in the experiment with Sam68 (KHDRBS1) stood at 0.893; in [7], 0.0388; in [8], 0.818. In experiment [1], the composite Z-score is -0.446 (inactive).
On to `C[C@@H]1CC[C@H]2C(=O)O[C@@H](COc3ccc(C(C)(C)C)cc3)CN2[C@@H]1c1ccc(Br)cc1`, for which the composite z-score was 0.0192 in the experiment with Albumin (Bos taurus); -0.21 in experiment [2]; -0.14 in [3]; -0.408 in experiment [4]; -0.0056 in experiment [5]; -0.239 in experiment [6]. The composite z-score is -0.558 in the experiment with Sam68 (KHDRBS1), -0.614 in experiment [7] and -0.619 in [8]. Moreover, the composite Z-score in experiment [1] was -0.695 (inactive).
As for `CCOC(=O)[C@H](CC(C)C)NC(=O)CCC1CC(OC(=O)NCCc2ccc(F)cc2)CC2(CCCC(COC(=O)NCC(c3ccccc3)c3ccccc3)O2)O1` (stereo not given in full), the composite z-score was 0.436 in the experiment with Albumin (Bos taurus); 0.0372 in [2]; -0.108 in experiment [3]; 0.349 in experiment [4]; -0.0758 in experiment [5]; 0.0521 in experiment [6]. For the same molecule, the figures for the composite z-score (with Sam68 (KHDRBS1); in [7]; in [8]) were 1.11, 0.609 and 1.1, respectively. Moreover, the composite Z-score in experiment [1] is 0.428 (inactive).
Take `CC(=O)OC[C@H]1O[C@@H](ON=C(C)CCN2CCCc3nc(C)c(C)cc32)[C@H](OC(C)=O)[C@@H](OC(C)=O)[C@@H]1OC(C)=O`: the composite z-score in the experiment with Albumin (Bos taurus) was 0.449; in experiment [2], -0.0587; in experiment [3], -0.0695; in experiment [4], 0.155; in experiment [5] it was 0.678; in experiment [6], 0.16. Moreover, the composite z-score is 1.13 with Sam68 (KHDRBS1), -0.144 in experiment [7] and 1.03 in experiment [8]. Further, the composite Z-score in [1] is 0.403 (inactive).
For `O=C1[C@H]2[C@H]3[C@H](O)[C@H](O)CC(=NOC[C@@H](O)COCc4ccco4)[C@H]3CC[C@H]2C(=O)N1c1ccc(F)cc1F`, the composite z-score in the experiment with Albumin (Bos taurus) was -0.0108; in [2] it was -0.291; in experiment [3], -0.146; in experiment [4], 0.823; in experiment [5], -0.823; in [6], 0.0839. Moreover, the values for the composite z-score (in the experiment with Sam68 (KHDRBS1); in [7]; in experiment [8]) were -1.25, -0.48 and -1.03, respectively. In [1], the composite Z-score was -0.214 (inactive).
Regarding `Cc1cc2c(nc1C)CCCN2CC(O)CN1CCCc2nc(C)c(C)cc21`, the composite z-score in the experiment with Albumin (Bos taurus) was -0.293; in experiment [2] it was 0.308; in [3], 0.054; in [4], 0.798; in experiment [5], 1.21; in experiment [6] it was 0.446. For the same molecule, the figures for the composite z-score (with Sam68 (KHDRBS1); in experiment [7]; in experiment [8]) were 0.651, 0.633 and 0.879, respectively. Also, the composite Z-score in experiment [1] was 2.34 (inactive).
With `CCOC(=O)[C@H](Cc1ccccc1)NC(=O)CCC1CC(OC(=O)NCCc2ccc(F)cc2)CC2(CCCC(COC(=O)NCCc3ccc(Cl)cc3)O2)O1` (stereo not given in full), the composite z-score was 0.755 with Albumin (Bos taurus); 0.0179 in experiment [2]; -0.101 in experiment [3]; 0.283 in [4]; 1.12 in [5]; 0.416 in [6]. Further, the composite z-score was determined as 1.23 in the experiment with Sam68 (KHDRBS1), 0.38 in experiment [7] and 1.03 in experiment [8]. Also, the composite Z-score in experiment [1] was 0.118 (inactive).
In the case of `COc1ccc(O[C@H]2C=C[C@@H](c3ccccc3)O[C@@H]2CON=CC[C@@H]2C=C[C@H](OC(C)=O)[C@@H](COC(C)=O)O2)cc1`, the composite z-score is 0.779 with Albumin (Bos taurus); 0.0893 in experiment [2]; -0.145 in experiment [3]; -0.198 in experiment [4]; -0.478 in [5]; 0.221 in [6]. Moreover, the composite z-score is -0.176 with Sam68 (KHDRBS1), 0.366 in experiment [7] and 0.543 in experiment [8]. In addition, the composite Z-score in experiment [1] is 0.112 (inactive).
Consider `COC(=O)C=CCCc1coc(C=CCNC(=O)OC)n1`, for which the composite z-score in the experiment with Albumin (Bos taurus) came out at 0.266; in experiment [2], 0.482; in [3] it was 0.16; in experiment [4], 0.492; in experiment [5], 0.32; in [6], 0.146. For the same molecule, the results for the composite z-score (in the experiment on Sam68 (KHDRBS1); in experiment [7]; in [8]) were 0.654, 1.34 and -0.0726, respectively. Moreover, the composite Z-score in experiment [1] was 0.103 (inactive).
Regarding `COC(=O)CC=C[C@@H](C)[C@@H](C=NO[C@@H](C)c1cn([C@H](CO)Cc2ccccc2)nn1)NS(=O)(=O)c1ccc(C)cc1`, the composite z-score in the experiment with Albumin (Bos taurus) was -0.193; in experiment [2], 0.107; in experiment [3], -0.103; in experiment [4], -0.146; in [5], -0.306; in [6] it was 0.232. The values for the composite z-score (in the experiment with Sam68 (KHDRBS1); in [7]; in experiment [8]) were 0.43, 0.784 and -0.419, respectively. The composite Z-score in [1] is -0.0278 (inactive).
`CO[C@H]1COC(=O)[C@@H](C)COC(=O)[C@@H](OCc2ccccc2)C=C[C@@H]1C`: the composite z-score with Albumin (Bos taurus) is -0.858; in experiment [2] it was -0.103; in [3] it was -0.115; in experiment [4] it was -0.369; in experiment [5], -0.194; in [6], -0.259. Moreover, the results for the composite z-score (with Sam68 (KHDRBS1); in experiment [7]; in experiment [8]) were -0.234, 0.159 and -0.459, respectively. Also, the composite Z-score in [1] is -0.535 (inactive).
